Assay results as given in PubChem BioAssay (EPA / NIEHS).
“And” between values parts separate entries of the source, which are not always exact repeats. Equal entries are not always repeated. The source holds several records for some structures; these can differ, active in one and inactive in another. The source made the active and inactive calls. How the source made its calls: active means hit-call score of the fitted dose curve at least 0.9, where 1 is the maximum; inactive means score below 0.9.

What was measured:
[1] = APR_HepG2_CellLoss_72hr: Apredica 72-hour HepG2 Assay for Cell Loss (AID 2282915); settings: high-content imaging
Method in brief: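 Cell number comes from Hoechst 33342-labelled nuclei, imaged at 20x after 3.7% formaldehyde fixation. Dosing was 0.39–200 uM, ten concentrations in duplicate, 0.5% DMSO final, for 72 h. Bidirectional fit relative to DMSO baseline.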

[2] = APR_HepG2_P-H2AX_72hr: Apredica 72-hour HepG2 Assay for H2AX Phosphorylation (AID 2282916); settings: imaging, actives raise or lower the signal;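 further: phospho-histone H2A.x immunostain intensity per cell marking DNA damage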
Method in brief: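 Human hepatoma HepG2 cells are dosed across ten concentrations (0.39 to 200 uM, 0.5% v/v DMSO) and incubated 72 hr. Phospho-histone H2A.x is then detected by antibody staining alongside c-Jun and Hoechst, and quantified by automated fluorescence imaging.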

[3] = APR_HepG2_MitoMembPot_72hr: Apredica 72-hour HepG2 Assay for Mitochondrial Membrane Potential (AID 2282917); settings: imaging, actives raise or lower the signal
Method in brief: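 Membrane potential read by MitoTracker Red CMXRos (250 nM, 30 min, pre-fixation) fluorescence imaging of HepG2 after 72 hr exposure. Ten concentrations, 0.39–200 uM, duplicate wells, 0.5% DMSO; fitted in both directions against DMSO baseline.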

[4] = APR_HepG2_MitoticArrest_72hr: Apredica 72-hour HepG2 Assay for Mitotic Arrest (AID 2282918); settings: high-content imaging, actives raise or lower the signal
Method in brief: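 Read-out is phospho-histone H3 immunofluorescence with Hoechst nuclear segmentation, imaged at 20x. Human HepG2 liver cells received ten concentrations (0.39–200 uM, final DMSO 0.5% v/v) for 72 hr before fixation. Gain or loss of signal was fitted relative to DMSO.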

[5] = APR_HepG2_MicrotubuleCSK_72hr: Apredica 72-hour HepG2 Assay for Microtubule CSK Stabilty (AID 2282919); settings: HepG2 microtubule cytoskeleton, high-content imaging, actives raise or lower the signal
Method in brief: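 High-content imaging of alpha-tubulin staining in fixed HepG2 cells after 72 hr treatment with ten concentrations from 0.39 to 200 uM (0.5% DMSO). Fitting was bidirectional against DMSO; taxol served as positive control.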

[6] = APR_HepG2_P-H2AX_24hr: Apredica 24-hour HepG2 Assay for H2AX Phosphorylation (AID 2282920); settings: high-content imaging, actives raise or lower the signal
Method in brief: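 HepG2, 24 hr, cpd 0.39–200 uM (10 conc, duplicate), DMSO 0.5% v/v final. Fix 3.7% formaldehyde, Triton X-100 permeabilize, anti-phospho-H2A.x 1:200 + Hoechst 2 ug/mL. Imaged, bidirectional fit vs DMSO.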

[7] = APR_HepG2_StressKinase_72hr: Apredica 72-hour HepG2 Assay for Stress Kinase (AID 2282921); settings: HepG2 stress kinase (phospho-c-Jun) imaging, actives raise or lower the signal
Method in brief: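 After a 72 h compound treatment spanning 0.39 to 200 uM, formaldehyde-fixed cells are labelled for phosphorylated c-Jun and nuclei, imaged by automated fluorescence microscopy, and activity is fitted in both directions relative to DMSO controls.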

[8] = APR_HepG2_StressKinase_24hr: Apredica 24-hour HepG2 Assay for Stress Kinase (AID 2282922); settings: HepG2 stress kinase (phospho-c-Jun) imaging, actives raise or lower the signal
Method in brief: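 High-content imaging of phospho-c-Jun immunofluorescence in fixed, permeabilized HepG2 cells after 24 h dosing. Ten concentrations, 0.39 to 200 uM, run in duplicate at 0.5% v/v DMSO; gain or loss of signal versus DMSO.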

[9] = APR_HepG2_p53Act_72hr: Apredica 72-hour HepG2 Assay for p53 Activation (AID 2282923); settings: high-content imaging, actives raise or lower the signal;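 further: average cellular p53 protein immunofluorescence intensity in HepG2 cells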
Method in brief: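 Imaging-based endpoint: after 72 hr compound exposure (up to 200 uM, 0.5% DMSO), fixed and permeabilized monolayers were labelled with anti-p53 antibody and imaged; signal change in either direction was fitted relative to DMSO controls.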

[10] = APR_HepG2_MitoMass_72hr: Apredica 72-hour HepG2 Assay for Mitochondrial Mass (AID 2282924); settings: high-content imaging, actives raise or lower the signal;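 further: MitoTracker Red CMXRos stain intensity per cell imaged as mitochondrial mass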
Method in brief: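 Readout is imaged MitoTracker Red (250 nM, 30 min, pre-fixation) signal, fitted bidirectionally against DMSO baseline. Human HepG2 liver cells received compound 0.39–200 uM in duplicate for 72 hr, final DMSO 0.5%.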

[11] = ATG_CRE_CIS: Attagene CIS-FACTORIAL HepG2 Assay for human cAMP Responsive Element (CRE) binding protein 3 (AID 2282926); settings: HepG2 CRE cis-reporter, Attagene multiplexed mRNA; actives raise or lower the signal
Method in brief: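 Assay format: transient reporter transfection of HepG2, 24 h treatment, total RNA isolation with DNase I step. Reporter abundance read by fluorescence after PCR and capillary separation; DMSO-normalised gain or loss fitting.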

[12] = target: CCAAT/enhancer-binding protein beta (Homo sapiens) (UniProt P17676); test: ATG_C_EBP_CIS: Attagene CIS-FACTORIAL HepG2 Assay for human CCAAT/Enhancer Binding Protein (C/EBP) beta (AID 2282927); settings: HepG2 Attagene cis-factorial transcription factor reporter; actives raise or lower the signal
Method in brief: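 Endogenous transcription factor activity in human liver HepG2 cells is inferred from induction of a CEBPB-linked reporter mRNA. Exposure lasts 24 h; activity is fitted in both directions relative to DMSO.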

[13] = ATG_CMV_CIS: Attagene CIS-FACTORIAL HepG2 Assay for human CMV (Internal Marker) (AID 2282928); settings: HepG2 CMV promoter reporter, transcription factor profiling; actives raise or lower the signal;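 further: endpoint acts as a background internal control marker rather than a target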
Method in brief: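 Bidirectional fits against DMSO are applied to reporter mRNA, read by RT-PCR with capillary electrophoresis, from HepG2 cells exposed 24 h. The endpoint serves as an internal CMV background marker within the cis-factorial reporter panel.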

[14] = ATG_DR4_LXR_CIS: Attagene CIS-FACTORIAL HepG2 Assay for human Liver X Receptor (LXR), DR4 submotif (AID 2282929); settings: HepG2 Attagene DR4 cis-reporter, mRNA transcription; actives raise or lower the signal
Method in brief: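 Fluorescence intensity of labelled reporter cDNA fragments, separated by capillary electrophoresis, gives the signal. HepG2 cells bearing cis-regulated reporter constructs were treated 24 h; activity fitted bidirectionally relative to DMSO negative control.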

[15] = target: Aryl hydrocarbon receptor (Homo sapiens) (UniProt P35869); test: ATG_Ahr_CIS: Attagene CIS-FACTORIAL HepG2 Assay for human Aryl Hydrocarbon Receptor (Ahr) (AID 2282930); settings: HepG2 AhR cis-factorial reporter transcription; actives raise or lower the signal
Method in brief: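 Transient MRTU transfection of HepG2 → 24 h compound exposure → total RNA, oligo(dT) RT → PCR, 6-FAM extension, HpaI cut → CE fluorescence. DMSO = baseline; bidirectional curve fit.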

[16] = ATG_AP_2_CIS: Attagene CIS-FACTORIAL HepG2 Assay for human Activator Protein 2 (AP-2) (AID 2282932); settings: HepG2 AP-2 cis-reporter, Attagene transcription factor profiling; actives raise or lower the signal
Method in brief: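 Endogenous transcription factor activity is reported through transfected multiplex reporter constructs in HepG2, after 24 h of compound exposure. Transcripts were quantified by RT-PCR and capillary electrophoresis of fluorescent fragments. Bidirectional fit against DMSO.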

[17] = ATG_BRE_CIS: Attagene CIS-FACTORIAL HepG2 Assay for human Bone Morphogenetic Protein (BMP) Response Element (BRE) (AID 2282933); settings: HepG2 BMP response element reporter, Attagene transcription factor profiling; actives raise or lower the signal
Method in brief: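 Fluorescence-labelled reporter cDNA fragments, separated by capillary electrophoresis, gave the signal for this component of a 52-readout multiplex. HepG2 cells were transfected, exposed to chemicals for 24 h, and compared with DMSO using bidirectional fitting.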

[18] = target: Retinoic acid receptor alpha (Homo sapiens) (UniProt P10276); test: ATG_DR5_RAR_CIS: Attagene CIS-FACTORIAL HepG2 Assay for human Retinoic Acid Receptor Alpha (RARE), DR5 submotif (AID 2282934); settings: HepG2 Attagene cis-factorial RARE DR5 reporter, mRNA; actives raise or lower the signal;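 on AC50: reporter responds to endogenous RAR alpha beta and gamma in HepG2 not RARA alone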
Method in brief: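 Transient MRTU transfection of HepG2; 24 h compound treatment; TriZol RNA, oligo(dT) RT, PCR, FAM labelling, capillary electrophoresis. Bidirectional fit vs DMSO. Endogenous TF activity at DR5 RARE.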

[19] = APR_HepG2_NuclearSize_72hr: Apredica 72-hour HepG2 Assay for Nuclear Size (AID 2282925); settings: high-content imaging, actives raise or lower the signal
Method in brief: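 Nuclear size was read by high-content imaging of Hoechst 33342 stain after formaldehyde fixation. Compounds ran 72 h on HepG2 at 0.39 to 200 uM, with final DMSO 0.5% v/v. Curves fitted both directions relative to DMSO control.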

[20] = ATG_AP_1_CIS: Attagene CIS-FACTORIAL HepG2 Assay for human Activator Protein 1 (AP-1) (AID 2282931); settings: HepG2 Attagene cis-factorial AP-1 reporter mRNA; actives raise or lower the signal
Method in brief: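 Multiplexed HepG2 reporter assay, 24 h dosing. mRNA induction detected by RT-PCR plus capillary electrophoresis. Activity fitted in both directions against DMSO.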

Measured: AC50

Chain of CCAAT/enhancer-binding protein beta (Homo sapiens) (P17676 whole entry, looked up): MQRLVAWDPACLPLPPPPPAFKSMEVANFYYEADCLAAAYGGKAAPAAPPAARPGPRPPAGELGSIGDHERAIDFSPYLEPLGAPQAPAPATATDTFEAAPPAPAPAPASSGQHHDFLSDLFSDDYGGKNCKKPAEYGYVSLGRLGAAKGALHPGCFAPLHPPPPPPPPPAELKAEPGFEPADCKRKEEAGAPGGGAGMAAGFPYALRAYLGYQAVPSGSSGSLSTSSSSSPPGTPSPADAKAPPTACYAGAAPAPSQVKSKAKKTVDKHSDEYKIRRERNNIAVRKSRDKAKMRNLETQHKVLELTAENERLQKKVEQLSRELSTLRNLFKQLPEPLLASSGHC
Chain of Aryl hydrocarbon receptor (Homo sapiens) (P35869 whole entry, looked up): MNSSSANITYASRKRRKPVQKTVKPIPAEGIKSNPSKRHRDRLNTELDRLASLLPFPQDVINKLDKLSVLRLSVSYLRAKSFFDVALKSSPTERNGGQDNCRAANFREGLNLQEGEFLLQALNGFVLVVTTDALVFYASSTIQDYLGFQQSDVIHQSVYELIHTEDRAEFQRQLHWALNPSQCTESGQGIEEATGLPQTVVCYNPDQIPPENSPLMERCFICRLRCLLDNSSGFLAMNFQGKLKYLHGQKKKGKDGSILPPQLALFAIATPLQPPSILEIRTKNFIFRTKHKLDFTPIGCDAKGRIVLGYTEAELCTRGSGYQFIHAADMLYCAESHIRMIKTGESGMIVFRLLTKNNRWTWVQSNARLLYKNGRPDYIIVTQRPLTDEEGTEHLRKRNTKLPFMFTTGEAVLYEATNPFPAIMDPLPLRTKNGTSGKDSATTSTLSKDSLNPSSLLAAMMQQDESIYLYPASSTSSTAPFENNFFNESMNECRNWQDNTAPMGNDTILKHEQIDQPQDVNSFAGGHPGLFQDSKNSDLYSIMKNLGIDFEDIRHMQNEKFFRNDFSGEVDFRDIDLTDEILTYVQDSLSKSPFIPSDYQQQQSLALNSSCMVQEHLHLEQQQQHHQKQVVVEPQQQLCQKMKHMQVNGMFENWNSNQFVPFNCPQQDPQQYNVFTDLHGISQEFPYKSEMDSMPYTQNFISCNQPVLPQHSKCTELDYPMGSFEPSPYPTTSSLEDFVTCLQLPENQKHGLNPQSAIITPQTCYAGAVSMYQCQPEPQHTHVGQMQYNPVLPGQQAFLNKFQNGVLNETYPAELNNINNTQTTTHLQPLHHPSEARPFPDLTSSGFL
Chain of Retinoic acid receptor alpha (Homo sapiens) (P10276 whole entry, looked up): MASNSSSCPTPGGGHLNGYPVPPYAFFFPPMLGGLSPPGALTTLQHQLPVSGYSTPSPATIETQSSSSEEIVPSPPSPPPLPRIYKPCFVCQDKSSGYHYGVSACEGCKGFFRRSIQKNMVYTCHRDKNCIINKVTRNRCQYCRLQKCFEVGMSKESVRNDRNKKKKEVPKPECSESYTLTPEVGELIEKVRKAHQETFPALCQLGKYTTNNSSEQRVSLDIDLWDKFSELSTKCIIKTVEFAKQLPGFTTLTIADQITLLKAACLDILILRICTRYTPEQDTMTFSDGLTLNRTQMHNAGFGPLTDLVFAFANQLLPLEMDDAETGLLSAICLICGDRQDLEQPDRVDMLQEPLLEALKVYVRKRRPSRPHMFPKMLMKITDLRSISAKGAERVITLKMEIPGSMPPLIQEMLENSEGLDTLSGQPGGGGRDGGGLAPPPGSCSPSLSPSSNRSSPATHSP

CC#C[C@]1(O)CC[C@H]2[C@@H]3CCC4=CC(=O)CCC4=C3[C@@H](c3ccc(N(C)C)cc3)C[C@@]21C
inactive: [1] | [2] | [3] | [4] | [5] | [6] | [7] | [8] | [9] | [10] | [11] | [12] | [13] | [15] | [16] | [18]
active: [11] 49.8 µM and 47.6 µM and 23.3 µM | [13] 56.9 µM | [14] 10.4 µM [middle of 4 runs] | [15] 6.86 µM and 5.91 µM | [16] 25.7 µM | [17] 22.4 µM [middle of 4 runs] | [18] 7.96 µM

CC(C)CCCCCCOC(=O)CCCCC(=O)OCCCCCCC(C)C
active: [15] 60.3 µM
not listed: [1]
inactive: all other assays above

CCOC(=O)CC(O)(CC(=O)OCC)C(=O)OCC
not listed: [19] | [20]
inactive: all other assays above

CCCCC(CC)COC(=O)CCCCC(=O)OCC(CC)CCCC (configuration not stated)
active: [15] 87.3 µM
not listed: [14] | [20]
inactive: all other assays above

C=C(C)C(=O)OCCC(F)(F)C(F)(F)C(F)(F)C(F)(F)C(F)(F)C(F)(F)F
inactive: [1] | [2] | [3] | [4] | [5] | [6] | [7] | [8] | [9] | [10] | [19] | [11] | [12] | [13] | [15] | [20] | [16] | [17]
active: [15] 54.4 µM

O=[N+]([O-])c1ccc(O)cc1
not listed: [1] | [20]
inactive: all other assays above

NC(=O)N(O)[C@@H]1C=C[C@H](Oc2cccc(Oc3ccc(F)cc3)c2)C1
active: [1] 94.7 µM | [4] 85.4 µM | [6] 103 µM | [11] 22.6 µM | [13] 7.56 µM
not listed: [19]
inactive: all other assays above

NC(=O)N1C(=O)C(C(=O)c2cc(Cl)cs2)c2cc(F)c(Cl)cc21 (configuration not stated)
active: [1] 62.7 µM | [2] 64.7 µM | [4] 47.7 µM | [5] 39.2 µM | [6] 99.8 µM | [7] 67.4 µM | [9] 59 µM | [10] 54.4 µM
not listed: [14] | [20]
inactive: all other assays above

CCCCCCCCCCCCN1CCCC1=O
active: [1] 72.4 µM | [2] 58.6 µM | [4] 62.4 µM | [5] 53.3 µM | [6] 67.2 µM | [7] 67.5 µM | [9] 61.3 µM | [10] 109 µM
not listed: [19] | [20]
inactive: all other assays above

N#C[C@@H]1CC(F)(F)CN1C(=O)CNC1CC2CCC(C1)N2c1ncccn1 (some centres not stated)
not listed: [19]
inactive: all other assays above

Oc1cccc(O)c1
active: [17] 29.7 µM
not listed: [19] | [20]
inactive: all other assays above
